Compounds with a hit are over-represented: about 2.4% of the library has one in this group of screens.
D2 ag-1 – HTS Assay for Allosteric Agonists of the Human D2 Dopamine Receptor: Primary Screen for Agonists; HEK293 T-REx D2 cells, calcium flux agonist mode; 0.53% of 340,000 active; activation, % at 2 µM; AID 485358, 2010;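 active means activation over 3 SD above normal in the single-dose calcium agonist read, cut at about 30% in these data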; further: 0% is about no effect
Target sequence (P14416 whole entry, looked up): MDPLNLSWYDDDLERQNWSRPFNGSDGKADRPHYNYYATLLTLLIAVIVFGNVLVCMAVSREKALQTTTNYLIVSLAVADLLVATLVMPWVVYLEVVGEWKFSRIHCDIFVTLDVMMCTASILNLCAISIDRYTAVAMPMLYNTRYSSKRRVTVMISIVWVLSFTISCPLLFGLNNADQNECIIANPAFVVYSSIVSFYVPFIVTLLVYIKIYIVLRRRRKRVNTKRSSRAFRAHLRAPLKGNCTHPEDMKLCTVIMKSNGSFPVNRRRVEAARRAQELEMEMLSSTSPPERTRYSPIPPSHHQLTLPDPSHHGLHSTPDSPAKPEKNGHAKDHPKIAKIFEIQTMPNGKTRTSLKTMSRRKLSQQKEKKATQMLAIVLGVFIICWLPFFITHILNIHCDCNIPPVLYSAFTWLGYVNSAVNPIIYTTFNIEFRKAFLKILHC
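Tetracycline-induced HEK293 T-REx cells with force-coupled D2 receptor, plated overnight at 30 C, loaded with no-wash calcium dye. After a 10 s baseline, compound was pin-added and calcium flux read kinetically for 180 s; calcium rises flagged agonists.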
D2 antagonist – HTS Assay for Allosteric Antagonists of the Human D2 Dopamine Receptor: Primary Screen for Antagonists. HEK293 TREx D2 cells, calcium flux, dopamine EC80. inhibition, % at 10 µM. 2% of 340,000 active. AID 485344, 2010; in the data active means inhibition above about 30%; inactive means below that, where a call was filed; further: 0% is about no effect
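Overnight-induced (tetracycline, 30 C) HEK293 T-REx cells carrying force-coupled D2 receive a no-wash calcium dye, then compound, then EC80 dopamine at 180 s; signals are read kinetically throughout.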
D2 PAM-1 – Beta-Arrestin HTS for Positive Allosteric Modulators of the Human D2 Dopamine Receptor: Potentiators | DiscoveRx D2 beta-arrestin cells, luminescence, 90 min; 100% = 57 uM dopamine signal | potentiation, % (concentration not given with the values) | 0.23% of 360,000 active; in the data active means potentiation above about 50%; inconclusive means mostly about 30% to 49%
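PathHunter beta-arrestin assay in DiscoveRx D2 cells. Compounds were added with an EC20 of dopamine (50 nM final) for 90 min at 37 deg C. Luminescence was read 1 h after detection reagent, with 57 uM dopamine as the EC100 control.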
D2 PAM-2 – HTS Assay for Positive Allosteric Modulators of the Human D2 Dopamine Receptor: Primary Screen for Potentiators. D(2) dopamine receptor (Homo sapiens), P14416. potentiation, % at 10 µM. HEK293 T-REx D2, calcium flux, EC20 dopamine potentiation. 0.34% of 340,000 active;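 active means potentiation over 3 SD above the plate norm, cut at about 30% in these data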; further: 0% is about no effect
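Using a no-wash calcium dye in inducible, force-coupled HEK293 Trex cells expressing D2, we tracked fluorescence each second for 180 s after compound, then for 180 s after EC20 dopamine to detect augmented signalling.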
D2 ag-2 – Beta-Arrestin HTS for Positive Allosteric Modulators of the Human D2 Dopamine Receptor: Agonists; AID 624465, 2012; DiscoveRx PathHunter D2 beta-arrestin, luminescence, 90 min; 100% = 57 uM dopamine signal; 0.084% of 360,000 active; activation, % (concentration not given with the values); D(2) dopamine receptor (Homo sapiens), P14416; in the data active means activation above about 40%; inconclusive means between about 15% and that limit
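DiscoveRx PathHunter D2 beta-arrestin cells (2,100/well) attached overnight, then compound-stimulated 90 min at 37 C in HBSS/10 mM HEPES/0.1% Tween-20 buffer; beta-galactosidase complementation read by luminescence after 1 h at ambient temperature. Dopamine 57 uM final (EC100) as control.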
D3 arrestin ag – qHTS of D3 Dopamine Receptor Agonist: D3 Dopamine Receptor B-arrestin Agonist Confirmatory Assay; AID 720506, 2013; shares compounds with D2 ag-1; 4% of 2,300 active; Potency, µM (titrated, usually from 76.9 µM), inactives show top-dose activation, hits mostly activators; DiscoveRx D3 beta-arrestin cells, luminescence, 90 min;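 further: potency means the concentration at half of the fitted maximal effect; 100% = dopamine control response; nearly all actives have a fitted effect of over 70% in size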
D2 ag-3 – qHTS of D3 Dopamine Receptor Agonist: D2 Dopamine Receptor B-arrestin Agonist Counterscreen; shares compounds with D2 ag-1; DiscoveRx PathHunter D2 beta-arrestin, luminescence, 90 min; response scale: percent relative to full dopamine signal; Potency, µM (highest dose often 76.9 µM), inactives show at the top dose activation, most hits filed as activators; 5.9% of 2,300 active; AID 720507, 2013; further: potency means the concentration at half of the fitted maximal effect; % of control where 0% means no effect; nearly all actives have a fitted effect of over 70% in size
Active calls of the source: *; ? = inconclusive; . = not tested or not shown; ! = not active in a repeat. Unless noted, the call rests on the fitted dose curve; in most records, active means well fitted activation curve with a large enough effect; inconclusive means small, poorly fitted or top-dose-only effect; inactive means flat fitted curve, though single readings scatter.

SMILES	D2 ag-1	D2 antagonist	D2 PAM-1	D2 PAM-2	D2 ag-2	D3 arrestin ag	D2 ag-3
CCOC(=O)C1=C(C)N=c2s/c(=C3/C(=O)Nc4ccccc43)c(=O)n2C1c1ccc(C)cc1 (stereo not given)	-1	-6	-18	3	-5	.	.
Cc1c(Cl)cccc1NC(=O)Nc1nnc(N2CCCCCC2)s1	0	.	.	2	.	.	.
CCN(CC)CC(C)CNC(=O)CN1C(=O)CSc2ccc(S(=O)(=O)N3CCOCC3)cc21 (stereo not given)	54*!	-8	-2	-11	0	-3%	5%
COc1ccc(-c2cc(C#N)nc(Cl)n2)cc1	3	26	-4	5	-2	-15%	-3%
Cc1ccc(-c2c(C(=O)N/N=C/c3ccoc3)nnn2-c2nonc2N)cc1	1	10	-2	11	-2	-9%	-4%
Cc1cc(C)c(S(=O)(=O)NC2CC(C)(C)NC(C)(C)C2)cc1C	30*	15	1	2	-3	9%	6%
CC(=O)N1CCCc2cc(S(=O)(=O)NCc3ccc(N(C)C)cc3)ccc21	0	.	.	6	.	.	.
CN=c1scc(C)n1/N=C/c1cc(Br)c(O)c(OC)c1	1	-31	5	-4	1	.	.
CCN(CC(=O)N1CCCC1)S(=O)(=O)c1ccc(OC)cc1	1	-17	-1	-4	-4	.	.
O=C(CN1CCN(CCC(=O)Nc2ccccc2F)CC1)Nc1ccc(F)cc1	1	15	-21	-9	-3	.	.
CCCCNc1nc(CC(C)=O)ns1	50*	30*	2	-18	-4	-7%	-2%
CC(C)C(=O)NC(C)C(c1cccs1)N1CCN(c2ccccc2)CC1 (stereo not given)	1	-10	-13	17	1	.	.
CCCn1cc(S(=O)(=O)c2ccc(OC)cc2)c(=O)c2cc(F)c(N3CCCC(C)C3)cc21 (stereo not given)	-1	.	.	-1	.	.	.
Cc1ccc(NC(=O)N(C2=NCC(C)S2)c2ccccc2)cc1 (stereo not given)	.	.	-8	.	2	.	.
O=C(Cn1ncc2c([nH]c3ccccc32)c1=O)NCCCN1CCN(c2ccccc2)CC1	-1	103*	-27	-2	?	13%	?
CCOc1cc(-c2cc(-c3ccc(N)cc3)nc(N)c2C#N)ccc1O	-2	6	-11	3	8	.	.
CC1(C)CC(=O)c2sc(NC(=O)c3cccs3)nc2C1	52*	-7	3	-17	9	?	15%
CN(CCNC(=O)c1ccc(CS(=O)(=O)c2ccc(Br)cc2)o1)CCc1ccccc1	53*	24	-13	-25	-2	-21%	14%
O=C1CSC(=Nc2ccccc2)N1Cc1ccccc1	.	.	-7	.	2	-5%	-1%
O=C1CCCc2cc(S(=O)(=O)NCC3CCC(C(=O)Nc4ccc(Cl)cc4)CC3)ccc2N1 (stereo not given)	0	.	.	2	.	.	.
COC(=O)c1ccc(C(=O)NC(=S)Nc2nc3c(s2)CCCC3)cc1	.	.	10	.	-1	.	.
O=C(Nc1cn(-c2ccccc2)nc1-c1ccc(Cl)cc1)c1ccccc1	-1	-11	-6	7	-2	.	.
S=C(Nc1ccc(Oc2ccccc2)cc1)N1CCN(c2ccccn2)CC1	13	-31	0	7	1	18%	4%
N#Cc1ccc(NC(=O)CN2CCN(c3ccccn3)CC2)cc1	77*	68*	21	-30	48*	?	40µM*
CCCC(=O)N1CCN(Cc2ccc3c(c2)OCO3)CC1	61*	-1	8	-32	5	-11%	10%
SMILES	D2 ag-1	D2 antagonist	D2 PAM-1	D2 PAM-2	D2 ag-2	D3 arrestin ag	D2 ag-3
O=C1CCN(CCCc2ccccc2)CCN1[C@H](CO)c1ccccc1	0	23	-15	8	0	?	20%
Cn1cc(C(F)(F)F)nc1-c1ccc(OCC(O)CNCCOc2ccc(O)c(C(N)=O)c2)cc1 (stereo not given)	90*	72*	23	-23	?	?	?
Cc1ccc(CNC(=O)c2cc3sc(Cl)cc3n2C)cc1	.	.	.	-6	.	.	.
O=C(Nc1ccccc1C(F)(F)F)N1CCN(c2ccccn2)CC1	50*	19	-1	-16	-5	0%	5%
Cc1ccccc1C(=O)NC1CCN(Cc2ccccc2)CC1	-2	19	-17	-21	-1	.	.
Nc1nc(N)c(S(=O)(=O)c2ccccc2)c(Nc2ccc(Br)cc2)n1	.	.	.	19	.	.	.
CCn1c2ccccc2c2cc(CN3CCN(C(=O)c4ccco4)CC3)ccc21	27	29	-28	-14	-1	?	15%
C[C@H]1[C@H](C)CC[C@]2(C)CC[C@]3(C)C(=CC(=O)C4[C@@]5(C)CC[C@H](O)C(C)(C)C5CC[C@]43C)[C@H]12 (stereo not given in full)	0	21	0	0	-4	-2%	-1%
CCn1c(N2CCN(S(=O)(=O)c3ccccc3C(F)(F)F)CC2)nc2ccccc21	3	15	2	-3	?	13µM*	?
O=C(NCCN1CCN(C(=O)c2ccc(F)cc2)CC1)c1ccc(F)cc1	0	64*	-12	-28	0	.	.
COc1ccc(C(=O)NCCc2nc3ccccc3[nH]2)cc1	.	.	.	-17	.	.	.
CCN(CC)c1ccc(NC(=O)C2CCN(S(=O)(=O)c3c(C)noc3/C=C/c3ccccc3F)CC2)c(C)c1	0	.	.	.	.	.	.
Cc1ccccc1Nc1cc(C(=O)NC2CCC(C)CC2)c2ccccc2n1 (stereo not given)	-1	.	.	0	.	.	.
CCC(=O)c1cn(CC(=O)Nc2cccc(OC)c2)c2ccccc12	-1	4	-4	0	-1	.	.
O=C(OCCN1C(=O)c2ccccc2C1=O)c1cc(S(=O)(=O)N2CCOCC2)ccc1Cl	0	-7	-7	15	3	.	.

Assay outcomes: PubChem, National Center for Advancing Translational Sciences (NCATS)
